Reference: PubChem BioAssay (EPA / NIEHS)
Records with an inconclusive call do not appear. Calls of active or inactive are those of the source. The calls were made as follows, unless noted: active = hit-call score of the fitted dose curve at least 0.9, where 1 is the maximum; inactive = score below 0.9.

Experiments:
[1] = molecular target: Nucleoli Translocation, AR (gene 367) (UniProt P10275); assay: UPITT_HCI_U2OS_AR_TIF2_Nucleoli_Antagonist: University of Pittsburgh U2OS Androgen Receptor-Transcriptional Intermediary Factor 2 (AR-TIF2) Antagonism High Content Imaging Assay for Nucleoli Translocation (AID 2283997; active = hit-call score of the fitted dose curve at least 0.9, where 1 is the maximum)
Chain of Nucleoli Translocation, AR (gene 367) (P10275 whole entry, looked up): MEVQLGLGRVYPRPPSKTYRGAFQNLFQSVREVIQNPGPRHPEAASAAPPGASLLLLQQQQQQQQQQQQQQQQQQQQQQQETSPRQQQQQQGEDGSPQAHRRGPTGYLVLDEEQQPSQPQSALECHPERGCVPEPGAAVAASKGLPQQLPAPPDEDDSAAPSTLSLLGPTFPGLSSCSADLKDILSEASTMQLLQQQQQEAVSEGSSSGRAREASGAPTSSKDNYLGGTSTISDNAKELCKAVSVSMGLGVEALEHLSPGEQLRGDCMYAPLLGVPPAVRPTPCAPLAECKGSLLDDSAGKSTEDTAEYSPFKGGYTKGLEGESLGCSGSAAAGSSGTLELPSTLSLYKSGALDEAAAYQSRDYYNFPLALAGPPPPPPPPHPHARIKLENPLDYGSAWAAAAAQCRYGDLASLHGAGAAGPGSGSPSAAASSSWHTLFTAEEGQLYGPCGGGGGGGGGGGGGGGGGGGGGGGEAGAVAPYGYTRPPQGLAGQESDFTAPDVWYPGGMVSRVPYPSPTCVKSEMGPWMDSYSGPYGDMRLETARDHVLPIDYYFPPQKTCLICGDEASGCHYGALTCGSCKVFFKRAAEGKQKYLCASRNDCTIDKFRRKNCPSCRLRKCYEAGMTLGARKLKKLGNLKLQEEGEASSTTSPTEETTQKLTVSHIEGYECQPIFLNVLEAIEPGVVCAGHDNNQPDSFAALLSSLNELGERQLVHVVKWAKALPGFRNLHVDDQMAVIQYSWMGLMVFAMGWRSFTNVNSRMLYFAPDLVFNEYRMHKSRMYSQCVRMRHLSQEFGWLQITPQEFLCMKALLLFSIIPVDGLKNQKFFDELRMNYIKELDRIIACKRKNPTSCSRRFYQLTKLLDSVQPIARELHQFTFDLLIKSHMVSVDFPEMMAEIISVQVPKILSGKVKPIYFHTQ
In short: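 Measured quantity was AR-RFP fluorescence localized to nucleoli in engineered U2OS cells also bearing TIF2-GFP, acquired on automated high-content imagers. Primary testing used 20 uM compound; actives were confirmed in triplicate wells.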

[2] = molecular target: Ratio of Nucleoli Translocation and Cytoplasm, AR (gene 367) (UniProt P10275); assay: UPITT_HCI_U2OS_AR_TIF2_Nucleoli_Cytoplasm_Ratio_Antagonist: University of Pittsburgh U2OS Androgen Receptor-Transcriptional Intermediary Factor 2 (AR-TIF2) Antagonism High Content Imaging Assay for Ratio of Nucleoli Translocation and Cytoplasm (AID 2283999; active = hit-call score of the fitted dose curve at least 0.9, where 1 is the maximum;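 also: antagonists lower the DHT-driven ratio of nucleolar to cytoplasmic red signal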)
Chain of Ratio of Nucleoli Translocation and Cytoplasm, AR (gene 367) (P10275 whole entry, looked up): as above
In short: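 U2OS cells co-expressing RFP-tagged human AR and GFP-tagged TIF2, antagonist mode with DHT as baseline. Nucleolar-to-cytoplasmic red fluorescence ratio imaged by high-content microscopy; final compound 20 uM (0.2% DMSO) primary, 0.195–50 uM (0.5% DMSO) concentration-response.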

[3] = molecular target: Ratio of Nucleoli Translocation and Cytoplasm, AR (gene 367) (UniProt P10275); assay: UPITT_HCI_U2OS_AR_TIF2_Nucleoli_Cytoplasm_Ratio_Agonist: University of Pittsburgh U2OS Androgen Receptor-Transcriptional Intermediary Factor 2 (AR-TIF2) Agonism High Content Imaging Assay for Ratio of Nucleoli Translocation and Cytoplasm (AID 2284000; active = hit-call score of the fitted dose curve at least 0.9, where 1 is the maximum;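 also: hits raise the red nucleolar to cytoplasm ratio above vehicle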)
In short: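 Read-out first: nucleolar-to-cytoplasm ratio of red (AR-RFP) signal, quantified by high-content imaging in U2OS cells co-expressing TIF2-GFP. Activity is scored as signal increase over DMSO. Single-point screening used 20 uM final (0.2% DMSO).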

[4] = CCTE_Simmons_MITO_basal_resp_rate: CCTE's HepG2 Seahorse XF Respirometric Screening Assay at Basal Respiratory State, Simmons Lab (AID 2284001); settings: actives raise or lower the signal
In short: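 HepG2 respirometry; 7-pt titration 125 nM–100 uM final; kinetic OCR at 6 min intervals for 72 min; n=3 biological, technical singles; DMSO baseline, gain or loss fit; fenpyroximate (decrease) and 2,4-DNP (increase) controls.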

[5] = CCTE_Simmons_MITO_max_resp_rate: CCTE's HepG2 Seahorse XF Respirometric Screening Assay at Maximal Respiratory State [uncoupled], Simmons Lab (AID 2284002); settings: actives raise or lower the signal
In short: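 HepG2, Seahorse XF96, maximal OCR post-FCCP. Cpd 125 nM–100 uM final (7 conc), n=3 biological. Kinetic reads every 6 min (3 min mix/3 min measure) over 72 min; fit bidirectional vs DMSO.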

[6] = CCTE_Simmons_MITO_inhib_resp_rate: CCTE's HepG2 Seahorse XF Respirometric Screening Assay at Inhibited Respiratory State [full ETC block], Simmons Lab (AID 2284006); settings: actives raise or lower the signal
In short: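 HepG2 oxygen consumption was measured by Seahorse XF after compound, FCCP, then rotenone/antimycin A injections. Seven concentrations from 125 nM to 100 uM (final) were tested, with 6-min kinetic reads over 72 minutes. Inhibited-state OCR was fitted bidirectionally against DMSO.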

[7] = CCTE_Simmons_MITO_viability: CellTiter-Glo Viability Assessment for CCTE's HepG2 Seahorse XF Respirometric Screening Assay [post-hoc], Simmons Lab (AID 2284007; active = hit-call score of the fitted dose curve at least 0.9, where 1 is the maximum;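 as to AC50: cells exposed to chemical for 90 min before the ATP read; actives lower ATP signal relative to DMSO baseline meaning reduced viability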)
In short: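 HepG2 cells exposed 90 min to 7 concentrations from 125 nM to 100 uM final, then ATP measured by luciferase luminescence. Three biological replicates per concentration; DMSO vehicle; dichlone control at 10 nM–100 uM.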

[8] = CCTE_Shafer_MEA_acute_spike_number: CCTE's Neural Acute Assay for Total Number of Spikes, Shafer Lab (AID 2284008);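 as to AC50: curve fitted for decrease in spike count so AC50 reflects inhibitors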
In short: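 Rat cortical cultures, DIV 13/15, 37 C. 40 min baseline rec, cpd 0.03-40 uM, 40 min post-dose rec. Band-pass 300-5000 Hz, spike threshold 8x rms; % change in spike count per well, DMSO neg ctrl, loss-of-signal fit.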

[9] = CCTE_Harrill_HTTr_Viability_MCF7: CCTE's 6-hour Cell Viability Assessment for the High-Throughput Transcriptomics (HTTr) Platform, in MCF-7 cells cultured in DMEM + 10% fetal bovine serum, Harrill Lab (AID 2284010)
In short: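 MCF-7 cells in DMEM + 10% FBS, 384-well, exposed 6 h to an eight-point dilution series. Membrane integrity scored by high-content imaging of propidium iodide exclusion; bidirectional fit versus DMSO.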

[10] = CCTE_Harrill_HTTr_Apoptosis_MCF7: CCTE's 6-hour Apoptosis Assessment for the High-Throughput Transcriptomics (HTTr) Platform, in MCF-7 cells cultured in DMEM + 10% fetal bovine serum, Harrill Lab (AID 2284011)
In short: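 Read-out: CellEvent Caspase 3/7 Green signal by high content imaging, gain-of-signal indicating apoptosis. MCF-7 cells, DMEM + 10% FBS, eight-point dilution series, 6 h exposure. Curves fitted bidirectionally relative to DMSO negative control.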

[11] = tested on: DIO1 (gene 1733); assay: CCTE_GLTED_hDIO1: CCTE's human Deiodinase 1 (DIO1) Inhibition Assay, Great Lakes Toxicology and Ecology Division (GLTED) Lab (AID 2283987; active = hit-call score of the fitted dose curve at least 0.9, where 1 is the maximum;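 also: isolated human DIO1 enzyme in a cell-free setup rather than cells; enzyme activity read as free iodide liberated from substrate via Sandell-Kolthoff colorimetry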)
In short: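 Steps: human DIO1 enzyme plus test chemical, 3 h incubation; free iodide then quantified in a second Sandell-Kolthoff step by absorbance. DMSO served as negative control and baseline.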

Measured: AC50

CCCCOC(=O)c1ccc(O)cc1
active: [4] 23.7 µM | [5] 50 µM
not listed: [11]
inactive: all other assays above

COCC(C)OCC(C)OCC(C)O (stereo unspecified)
inactive: [1] | [2] | [3] | [9] | [10]

CN(C)c1ccc(C(=C2C=CC(=[N+](C)C)C=C2)c2ccc(N(C)C)cc2)cc1
inactive: [3] | [10]
active: [1] 0.262 µM | [2] 2.66 µM | [4] 50 µM | [5] 41.6 µM | [6] 61.6 µM | [7] 21.4 µM | [8] 0.416 µM | [9] 14.4 µM

O=c1c(-c2ccc(O)cc2)coc2cc(O)cc(O)c12
inactive: [1] | [2] | [3] | [10]
active: [11] 2.42 µM

O=C(O)Cn1c(=O)n(Cc2ccc(Br)cc2F)c(=O)c2ccc(Cl)cc21
inactive: [1] | [2] | [3] | [10]

CCOC(=O)O[C@H](C)OC(=O)c1ccc2c(c1)cc(C(=O)NC1CCN(C(C)C)CC1)n2Cc1cc(-c2ccc(Cl)s2)on1
active: [11] 97.5 µM | [10] 72.2 µM

CCCCCCCCCC(=O)O
active: [4] 23.2 µM
not listed: [8] | [11]
inactive: all other assays above

CC(C)(c1cc(Br)c(O)c(Br)c1)c1cc(Br)c(O)c(Br)c1
active: [11] 37.6 µM | [4] 4.5 µM | [5] 6.61 µM
inactive: [6] | [7] | [8] | [10]

O=C(O)c1ccccc1C(=O)OCc1ccccc1
inactive: [1] | [3] | [9] | [10]

Cc1c2ccccc2c(C)c2c1ccc1ccccc12
active: [1] 50 µM | [4] 17.1 µM | [5] 26.1 µM | [7] 19.4 µM | [8] 20 µM
not listed: [11]
inactive: all other assays above

Cc1cc(F)ccc1-c1cc(N2CC[C@@H](O)[C@H]2CO)ncc1N(C)C(=O)C(C)(C)c1cc(C(F)(F)F)cc(C(F)(F)F)c1
active: [3] 60.4 µM | [4] 40.8 µM | [5] 36.7 µM
inactive: [1] | [6] | [7] | [10]

C[C@]12CC[C@@H]3c4ccc(O)cc4CC[C@H]3[C@@H]1CC[C@H]2O
inactive: [5] | [6] | [7] | [8] | [9] | [10]
active: [4] 36.1 µM

O=C1c2ccccc2C(=O)N1CCc1noc(-c2ccc(CN3CCCCCC3)s2)n1
inactive: [6] | [7] | [9] | [10]
active: [4] 57.5 µM | [5] 39.8 µM

OC12N=C(c3ccccc3)SC1Cc1cc(Cl)ccc12 (stereo unspecified)
active: [11] 21.1 µM | [8] 6.83 µM
not listed: [1] | [2] | [3]
inactive: all other assays above

CCCCCCCCCCCC[N+](C)(C)C
active: [11] 83.2 µM | [5] 37.8 µM
inactive: [6] | [7] | [9] | [10]

O=C(Nc1ccc(Cl)cc1)Nc1ccc(Cl)c(Cl)c1
active: [1] 5.24 µM
inactive: [2] | [3] | [9] | [10]

Cc1ccc(C(C)C)cc1
inactive: [1] | [2] | [3] | [9] | [10]

Cc1cc2c(cc1C(F)(F)F)N(C(=O)Nc1ccc(Oc3cccnc3C)nc1)CC2
inactive: [4] | [6] | [7] | [8] | [10]
active: [5] 10.9 µM

CC/C(=C(/CC)c1ccc(O)cc1)c1ccc(O)cc1
inactive: [9] | [10]
active: [4] 8.17 µM | [5] 11.3 µM | [6] 6.72 µM | [7] 12 µM | [8] 8.49 µM

CCN(Cc1cccnc1)C(=O)c1cccc(Cl)c1[C@]1(C)C(=O)N(Cc2ccc(OC)cc2OC)c2ccc(Cl)cc21
active: [4] 2.36 µM | [5] 2.17 µM
not listed: [8] | [9] | [11]
inactive: all other assays above

CCCCCCCCOC(=O)c1cc(O)c(O)c(O)c1
active: [11] 101 µM | [4] 13.6 µM | [5] 11.5 µM | [8] 4.46 µM
inactive: [6] | [10]

CC(=O)N1CCN(c2ccc(OC[C@H]3CO[C@](Cn4ccnc4)(c4ccc(Cl)cc4Cl)O3)cc2)CC1
active: [4] 8.55 µM | [5] 12.7 µM | [6] 9.46 µM
inactive: [7] | [8] | [10]

CCCCCCCCN(C)CCCCCCCC
inactive: [1] | [3] | [10]

NC(=O)c1nc(-c2cccc(-c3cc(F)ccc3OCC(F)(F)C(F)(F)F)c2)n[nH]1
active: [3] 12.7 µM | [4] 6.26 µM | [5] 6.36 µM | [8] 0.648 µM
not listed: [11]
inactive: all other assays above
